# According to PMC7862700, “An all-to-all approach to the identification of sequence-specific readers for epigenetic DNA modifications on cytosine”:
# Experiments:
# Test in all cases: DAPPL (digital affinity profiling via proximity ligation, sequencing); 10 mM Tris-HCl pH 7.5, 50 mM NaCl, 1 mM DTT, 4% glycerol, room temperature, 30 min; GST-TFs on glutathione beads, 16-mer random dsDNA library, 0.1% formaldehyde crosslink after washing; high values mean tight binding
# [1] = target: T1, FLI1 (Homo sapiens, UniProt Q01543 1-452); conditions: protein: recombinant; tags: N-terminal GST; dsDNA, one strand shown
# T1 sequence: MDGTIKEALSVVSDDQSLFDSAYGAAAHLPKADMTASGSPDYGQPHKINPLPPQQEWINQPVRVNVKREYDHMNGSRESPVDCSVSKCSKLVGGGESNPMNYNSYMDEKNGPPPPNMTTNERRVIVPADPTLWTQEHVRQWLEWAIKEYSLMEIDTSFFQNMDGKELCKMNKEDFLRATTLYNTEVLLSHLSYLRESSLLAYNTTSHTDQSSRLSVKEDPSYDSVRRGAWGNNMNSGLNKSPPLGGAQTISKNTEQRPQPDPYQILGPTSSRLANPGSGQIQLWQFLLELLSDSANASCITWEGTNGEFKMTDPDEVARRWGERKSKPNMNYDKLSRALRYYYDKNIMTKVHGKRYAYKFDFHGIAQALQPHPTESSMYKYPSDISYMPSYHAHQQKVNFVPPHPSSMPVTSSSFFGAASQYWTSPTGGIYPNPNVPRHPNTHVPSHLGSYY
# Outline: (§1)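 Binding signal is given per hexamer as its read frequency for a factor divided by its frequency in the tag-only sample. GST-fused human transcription factors were expressed in yeast, captured on glutathione beads, barcoded with DNA and pooled with that sample, then incubated with 200 nmole of a 16-mer random double-stranded DNA library in Tris/NaCl/DTT/glycerol buffer for 30 min at room temperature. The pools were then washed, crosslinked, proximity-ligated, amplified by PCR and sequenced on an Illumina NextSeq500.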
# [2] = target: T2, ELK1 (Homo sapiens, UniProt P19419 1-428); conditions: protein: recombinant; tags: N-terminal GST; dsDNA, one strand shown
# T2 sequence: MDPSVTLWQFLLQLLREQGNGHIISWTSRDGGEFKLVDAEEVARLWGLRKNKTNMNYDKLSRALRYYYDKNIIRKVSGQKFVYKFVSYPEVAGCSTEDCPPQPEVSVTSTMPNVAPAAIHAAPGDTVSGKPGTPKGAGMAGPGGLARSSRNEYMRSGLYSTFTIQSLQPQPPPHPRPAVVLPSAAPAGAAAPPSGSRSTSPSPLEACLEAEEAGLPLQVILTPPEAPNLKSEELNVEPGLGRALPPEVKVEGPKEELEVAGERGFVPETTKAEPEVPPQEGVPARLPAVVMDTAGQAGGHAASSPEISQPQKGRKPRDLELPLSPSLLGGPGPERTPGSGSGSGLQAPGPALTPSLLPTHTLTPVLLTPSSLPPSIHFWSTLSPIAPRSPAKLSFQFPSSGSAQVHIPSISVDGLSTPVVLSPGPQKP
# Outline: as §1
# [3] = target: T3, GABPA (Homo sapiens, UniProt Q06546 1-454); conditions: protein: recombinant; tags: N-terminal GST; dsDNA, one strand shown
# T3 sequence: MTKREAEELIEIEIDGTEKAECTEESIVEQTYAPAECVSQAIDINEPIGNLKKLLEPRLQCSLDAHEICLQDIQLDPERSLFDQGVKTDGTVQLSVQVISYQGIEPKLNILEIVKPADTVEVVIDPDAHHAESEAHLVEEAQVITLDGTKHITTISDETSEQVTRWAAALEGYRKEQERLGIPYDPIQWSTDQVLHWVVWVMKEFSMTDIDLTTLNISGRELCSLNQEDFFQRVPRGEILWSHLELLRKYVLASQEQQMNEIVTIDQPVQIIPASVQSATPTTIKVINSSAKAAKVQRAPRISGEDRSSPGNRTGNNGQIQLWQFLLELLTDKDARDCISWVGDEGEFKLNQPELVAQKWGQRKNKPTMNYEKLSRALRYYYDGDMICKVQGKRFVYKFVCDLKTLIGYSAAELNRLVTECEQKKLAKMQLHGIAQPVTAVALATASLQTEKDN
# Outline: as §1
# [4] = target: T4, ERG (Homo sapiens, UniProt P11308 1-479); conditions: protein: recombinant; tags: N-terminal GST; dsDNA, one strand shown
# T4 sequence: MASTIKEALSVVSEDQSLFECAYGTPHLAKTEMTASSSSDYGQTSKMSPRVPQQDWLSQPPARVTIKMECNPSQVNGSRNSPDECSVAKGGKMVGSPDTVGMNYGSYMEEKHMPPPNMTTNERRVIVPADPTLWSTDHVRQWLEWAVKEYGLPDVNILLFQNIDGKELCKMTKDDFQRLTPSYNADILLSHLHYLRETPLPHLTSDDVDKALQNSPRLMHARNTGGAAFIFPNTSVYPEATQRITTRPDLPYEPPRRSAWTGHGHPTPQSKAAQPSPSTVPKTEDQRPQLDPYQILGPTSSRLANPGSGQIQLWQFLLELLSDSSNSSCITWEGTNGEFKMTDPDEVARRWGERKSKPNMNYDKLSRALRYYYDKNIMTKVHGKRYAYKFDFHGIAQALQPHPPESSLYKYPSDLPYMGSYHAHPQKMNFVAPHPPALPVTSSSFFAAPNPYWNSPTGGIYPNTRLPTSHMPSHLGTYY
# Outline: as §1
# [5] = target: ELF1 (Homo sapiens, UniProt P32519 1-619); conditions: protein: recombinant; tags: N-terminal GST; dsDNA, one strand shown
# ELF1, sequence (P32519 whole entry): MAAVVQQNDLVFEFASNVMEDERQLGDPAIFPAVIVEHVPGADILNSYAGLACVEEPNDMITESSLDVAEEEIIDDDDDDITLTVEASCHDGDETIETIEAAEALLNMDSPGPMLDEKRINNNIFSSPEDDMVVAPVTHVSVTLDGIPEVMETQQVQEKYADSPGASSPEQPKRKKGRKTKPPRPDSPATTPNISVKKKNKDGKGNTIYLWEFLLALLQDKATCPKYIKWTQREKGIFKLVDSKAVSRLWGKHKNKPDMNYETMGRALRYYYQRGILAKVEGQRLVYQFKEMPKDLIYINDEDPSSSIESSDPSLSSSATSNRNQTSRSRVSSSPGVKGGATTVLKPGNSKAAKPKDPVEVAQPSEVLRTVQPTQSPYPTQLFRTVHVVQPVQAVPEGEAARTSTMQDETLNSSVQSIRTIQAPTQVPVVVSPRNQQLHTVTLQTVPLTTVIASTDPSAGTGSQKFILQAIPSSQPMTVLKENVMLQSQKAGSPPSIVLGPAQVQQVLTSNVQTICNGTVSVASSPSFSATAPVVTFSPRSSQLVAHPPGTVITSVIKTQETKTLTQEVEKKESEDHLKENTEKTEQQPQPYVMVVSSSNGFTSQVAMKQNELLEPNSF
# Outline: as §1
# [6] = target: T5, EHF (Homo sapiens, UniProt Q9NZC4 1-300); conditions: protein: recombinant; tags: N-terminal GST; dsDNA, one strand shown
# T5 sequence: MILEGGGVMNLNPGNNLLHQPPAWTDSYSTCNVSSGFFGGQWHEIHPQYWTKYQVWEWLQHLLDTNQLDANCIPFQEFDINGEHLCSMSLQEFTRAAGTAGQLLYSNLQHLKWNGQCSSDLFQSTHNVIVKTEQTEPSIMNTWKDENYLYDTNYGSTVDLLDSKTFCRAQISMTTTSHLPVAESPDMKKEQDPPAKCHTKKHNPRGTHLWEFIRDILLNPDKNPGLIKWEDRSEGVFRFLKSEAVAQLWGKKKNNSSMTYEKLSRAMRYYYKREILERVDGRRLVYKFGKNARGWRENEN
# Outline: as §1
# [7] = target: SPI1 (Homo sapiens, UniProt P17947 1-270); conditions: protein: recombinant; tags: N-terminal GST; dsDNA, one strand shown
# Outline: as §1
# [8] = target: SPIB (Homo sapiens, UniProt Q01892 1-262); conditions: protein: recombinant; tags: N-terminal GST; dsDNA, one strand shown
# SPIB, sequence (Q01892 whole entry): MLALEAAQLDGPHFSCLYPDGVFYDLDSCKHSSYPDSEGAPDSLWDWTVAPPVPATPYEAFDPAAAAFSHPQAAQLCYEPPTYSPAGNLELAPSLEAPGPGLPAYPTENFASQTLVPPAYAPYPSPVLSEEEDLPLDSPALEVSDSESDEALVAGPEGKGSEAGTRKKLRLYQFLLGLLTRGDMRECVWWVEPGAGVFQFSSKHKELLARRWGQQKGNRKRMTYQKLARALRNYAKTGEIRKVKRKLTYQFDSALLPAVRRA
# Outline: as §1
# [9] = target: T6, ELK3 (Homo sapiens, UniProt P41970 1-407); conditions: protein: recombinant; tags: N-terminal GST; dsDNA, one strand shown
# T6 sequence: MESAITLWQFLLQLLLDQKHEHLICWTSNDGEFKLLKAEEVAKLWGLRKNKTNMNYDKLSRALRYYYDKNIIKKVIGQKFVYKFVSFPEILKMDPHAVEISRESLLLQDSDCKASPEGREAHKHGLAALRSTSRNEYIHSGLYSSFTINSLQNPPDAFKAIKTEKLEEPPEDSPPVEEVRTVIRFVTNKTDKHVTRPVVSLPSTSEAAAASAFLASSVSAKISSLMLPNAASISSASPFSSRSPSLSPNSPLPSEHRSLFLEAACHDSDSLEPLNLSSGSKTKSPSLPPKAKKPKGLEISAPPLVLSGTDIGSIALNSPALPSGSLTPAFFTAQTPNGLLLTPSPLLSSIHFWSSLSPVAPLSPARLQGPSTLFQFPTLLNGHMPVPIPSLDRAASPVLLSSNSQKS
# Outline: as §1
# [10] = target: T7, FEV (Homo sapiens, UniProt Q99581 1-238); conditions: protein: recombinant; tags: N-terminal GST; dsDNA, one strand shown
# T7 sequence: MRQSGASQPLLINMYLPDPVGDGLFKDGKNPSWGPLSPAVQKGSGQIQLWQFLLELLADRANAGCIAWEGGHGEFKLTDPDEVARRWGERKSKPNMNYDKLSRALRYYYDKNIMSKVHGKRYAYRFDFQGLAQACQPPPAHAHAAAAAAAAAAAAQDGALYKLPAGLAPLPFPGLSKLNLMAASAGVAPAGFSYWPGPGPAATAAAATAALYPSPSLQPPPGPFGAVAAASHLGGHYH
# Outline: as §1
# [11] = target: ETV5 (Homo sapiens, UniProt P41161 1-510); conditions: protein: recombinant; tags: N-terminal GST; dsDNA, one strand shown
# ETV5, sequence (P41161 whole entry): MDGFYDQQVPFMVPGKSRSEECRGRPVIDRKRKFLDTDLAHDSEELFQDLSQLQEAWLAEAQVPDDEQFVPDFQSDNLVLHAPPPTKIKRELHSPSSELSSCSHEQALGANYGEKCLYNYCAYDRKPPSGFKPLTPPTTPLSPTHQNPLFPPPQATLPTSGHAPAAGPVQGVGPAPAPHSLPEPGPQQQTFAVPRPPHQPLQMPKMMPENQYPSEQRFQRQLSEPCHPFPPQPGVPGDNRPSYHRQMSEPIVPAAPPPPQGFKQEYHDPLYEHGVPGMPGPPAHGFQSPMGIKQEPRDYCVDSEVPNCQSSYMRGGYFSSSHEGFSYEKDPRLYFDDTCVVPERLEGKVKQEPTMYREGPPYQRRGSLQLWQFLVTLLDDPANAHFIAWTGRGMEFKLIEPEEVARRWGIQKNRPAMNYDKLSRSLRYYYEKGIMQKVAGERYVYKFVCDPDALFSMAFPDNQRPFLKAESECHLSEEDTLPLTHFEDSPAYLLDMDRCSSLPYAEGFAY
# Outline: as §1
# [12] = target: HSF1 (Homo sapiens, UniProt Q00613 1-529); conditions: protein: recombinant; tags: N-terminal GST; chain copies: 3; dsDNA, one strand shown
# HSF1, sequence (Q00613 whole entry): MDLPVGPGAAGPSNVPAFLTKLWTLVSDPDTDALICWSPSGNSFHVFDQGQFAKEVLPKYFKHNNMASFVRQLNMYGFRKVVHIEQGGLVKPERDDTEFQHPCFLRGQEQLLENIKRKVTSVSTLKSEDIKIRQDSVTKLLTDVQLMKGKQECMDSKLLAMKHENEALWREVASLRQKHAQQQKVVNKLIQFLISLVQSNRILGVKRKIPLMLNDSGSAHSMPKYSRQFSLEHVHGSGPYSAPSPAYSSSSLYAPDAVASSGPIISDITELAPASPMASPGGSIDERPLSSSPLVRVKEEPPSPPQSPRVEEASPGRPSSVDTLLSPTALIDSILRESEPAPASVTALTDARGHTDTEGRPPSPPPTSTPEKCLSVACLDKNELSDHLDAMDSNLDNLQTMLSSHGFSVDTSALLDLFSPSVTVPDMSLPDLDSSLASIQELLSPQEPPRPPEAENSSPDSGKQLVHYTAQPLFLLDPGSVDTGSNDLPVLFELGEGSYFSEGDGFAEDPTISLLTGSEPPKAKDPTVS
# Outline: as §1
# [13] = target: T8, SPIC (Homo sapiens, UniProt Q8N5J4 1-248); conditions: protein: recombinant; tags: N-terminal GST; dsDNA, one strand shown
# T8 sequence: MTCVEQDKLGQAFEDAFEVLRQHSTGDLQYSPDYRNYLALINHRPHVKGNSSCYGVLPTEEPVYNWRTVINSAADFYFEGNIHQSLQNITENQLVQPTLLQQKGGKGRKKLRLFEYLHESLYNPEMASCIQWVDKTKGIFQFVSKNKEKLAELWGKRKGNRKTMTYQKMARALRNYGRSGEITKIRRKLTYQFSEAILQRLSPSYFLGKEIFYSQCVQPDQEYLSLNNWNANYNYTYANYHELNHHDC
# Outline: as §1
# [14] = target: ELF4 (Homo sapiens, UniProt Q99607 1-663); conditions: protein: recombinant; tags: N-terminal GST; dsDNA, one strand shown
# ELF4, sequence (Q99607 whole entry): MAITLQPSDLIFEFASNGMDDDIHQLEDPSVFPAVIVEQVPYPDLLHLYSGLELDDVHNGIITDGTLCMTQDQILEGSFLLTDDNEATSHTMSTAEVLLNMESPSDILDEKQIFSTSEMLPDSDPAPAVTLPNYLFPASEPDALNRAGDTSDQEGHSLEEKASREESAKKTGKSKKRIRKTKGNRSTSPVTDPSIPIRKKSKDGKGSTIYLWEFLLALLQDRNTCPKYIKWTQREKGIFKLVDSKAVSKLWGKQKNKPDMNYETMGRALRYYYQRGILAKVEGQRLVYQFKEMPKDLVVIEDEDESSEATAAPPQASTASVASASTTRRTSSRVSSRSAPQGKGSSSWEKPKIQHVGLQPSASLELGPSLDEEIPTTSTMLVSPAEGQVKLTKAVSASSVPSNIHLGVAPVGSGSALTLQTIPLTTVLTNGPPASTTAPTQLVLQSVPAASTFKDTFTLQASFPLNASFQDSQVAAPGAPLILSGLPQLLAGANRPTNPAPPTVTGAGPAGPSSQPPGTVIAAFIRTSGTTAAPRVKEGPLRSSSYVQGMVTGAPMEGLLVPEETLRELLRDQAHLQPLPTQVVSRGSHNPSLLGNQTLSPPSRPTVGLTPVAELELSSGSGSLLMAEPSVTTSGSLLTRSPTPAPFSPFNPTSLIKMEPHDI
# Outline: as §1
# [15] = target: T9, ELK4 (Homo sapiens, UniProt P28324-2 1-405); conditions: protein: recombinant; tags: N-terminal GST; dsDNA, one strand shown
# T9 sequence: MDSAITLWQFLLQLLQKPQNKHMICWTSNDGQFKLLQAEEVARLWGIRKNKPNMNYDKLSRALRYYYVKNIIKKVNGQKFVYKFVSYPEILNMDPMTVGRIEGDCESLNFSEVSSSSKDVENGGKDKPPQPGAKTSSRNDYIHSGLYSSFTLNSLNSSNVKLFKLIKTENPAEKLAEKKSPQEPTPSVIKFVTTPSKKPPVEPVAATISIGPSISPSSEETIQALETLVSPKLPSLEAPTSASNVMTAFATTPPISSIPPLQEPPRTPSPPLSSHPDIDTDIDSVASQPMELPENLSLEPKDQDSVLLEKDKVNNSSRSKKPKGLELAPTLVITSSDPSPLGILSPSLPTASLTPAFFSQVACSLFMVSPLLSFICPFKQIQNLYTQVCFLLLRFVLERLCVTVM
# Outline: as §1
# [16] = target: T10, ETV2 (Homo sapiens, UniProt O00321 1-342); conditions: protein: recombinant; tags: N-terminal GST; dsDNA, one strand shown
# T10 sequence: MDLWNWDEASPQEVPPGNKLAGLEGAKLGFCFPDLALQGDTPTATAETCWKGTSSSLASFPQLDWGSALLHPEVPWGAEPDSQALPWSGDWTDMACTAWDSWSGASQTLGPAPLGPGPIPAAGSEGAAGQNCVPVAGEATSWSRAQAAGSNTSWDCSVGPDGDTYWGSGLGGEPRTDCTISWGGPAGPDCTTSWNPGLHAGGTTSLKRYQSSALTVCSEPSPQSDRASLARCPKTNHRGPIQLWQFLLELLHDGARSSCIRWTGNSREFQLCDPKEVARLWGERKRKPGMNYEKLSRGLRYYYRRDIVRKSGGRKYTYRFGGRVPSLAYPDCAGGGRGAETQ
# Outline: as §1
# [17] = target: T11, ELF3 (Homo sapiens, UniProt P78545 1-371); conditions: protein: recombinant; tags: N-terminal GST; dsDNA, one strand shown
# T11 sequence: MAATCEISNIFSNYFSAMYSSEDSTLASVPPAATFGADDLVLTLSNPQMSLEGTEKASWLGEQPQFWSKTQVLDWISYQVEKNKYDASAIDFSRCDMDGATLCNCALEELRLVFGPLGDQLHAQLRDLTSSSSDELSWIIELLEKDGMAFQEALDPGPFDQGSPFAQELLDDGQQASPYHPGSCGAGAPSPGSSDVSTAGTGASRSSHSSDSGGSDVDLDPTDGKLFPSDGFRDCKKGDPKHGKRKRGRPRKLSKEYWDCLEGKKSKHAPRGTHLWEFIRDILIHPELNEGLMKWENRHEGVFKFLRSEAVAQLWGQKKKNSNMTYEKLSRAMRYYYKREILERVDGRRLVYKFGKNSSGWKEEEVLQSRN
# Outline: as §1
# [18] = target: CRX (Homo sapiens, UniProt O43186 1-299); conditions: protein: recombinant; tags: N-terminal GST; dsDNA, one strand shown
# CRX, sequence (O43186 whole entry): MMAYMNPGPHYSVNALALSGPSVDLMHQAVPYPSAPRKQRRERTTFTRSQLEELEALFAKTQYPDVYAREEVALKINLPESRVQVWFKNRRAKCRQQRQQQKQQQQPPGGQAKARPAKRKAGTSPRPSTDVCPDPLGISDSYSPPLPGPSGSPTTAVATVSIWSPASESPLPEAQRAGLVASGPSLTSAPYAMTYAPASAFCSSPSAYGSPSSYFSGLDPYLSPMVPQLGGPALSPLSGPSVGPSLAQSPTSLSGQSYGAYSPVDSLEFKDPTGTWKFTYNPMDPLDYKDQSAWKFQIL
# Outline: as §1
# [19] = target: ETV1 (Homo sapiens, UniProt P50549 1-477); conditions: protein: recombinant; tags: N-terminal GST; dsDNA, one strand shown
# ETV1, sequence (P50549 whole entry): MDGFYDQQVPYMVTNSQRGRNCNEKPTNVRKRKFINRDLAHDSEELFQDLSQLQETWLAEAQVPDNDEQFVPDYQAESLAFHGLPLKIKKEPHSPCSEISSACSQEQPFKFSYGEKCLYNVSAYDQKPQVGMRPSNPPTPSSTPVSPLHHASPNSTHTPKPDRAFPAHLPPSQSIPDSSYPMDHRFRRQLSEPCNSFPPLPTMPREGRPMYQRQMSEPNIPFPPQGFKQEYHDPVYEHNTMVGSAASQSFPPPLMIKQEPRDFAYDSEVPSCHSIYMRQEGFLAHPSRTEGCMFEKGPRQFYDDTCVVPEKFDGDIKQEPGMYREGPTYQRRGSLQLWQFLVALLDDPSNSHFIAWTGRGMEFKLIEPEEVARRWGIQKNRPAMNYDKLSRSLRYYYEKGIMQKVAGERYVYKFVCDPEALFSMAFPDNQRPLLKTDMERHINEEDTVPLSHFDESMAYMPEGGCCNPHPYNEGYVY
# Outline: as §1
sequence,measurement,setting,value
TCTGCG,binding signal,[1],"1.12 fold enrichment (6-mer frequency, TF over GST control)"
same,binding signal,[2],"1.28 fold enrichment (6-mer frequency, TF over GST control)"
same,binding signal,[3],"1.27 fold enrichment (6-mer frequency, TF over GST control)"
same,binding signal,[4],"1.18 fold enrichment (6-mer frequency, TF over GST control)"
same,binding signal,[5],"1.2 fold enrichment (6-mer frequency, TF over GST control)"
same,binding signal,[6],"1.23 fold enrichment (6-mer frequency, TF over GST control)"
same,binding signal,[7],"1.28 fold enrichment (6-mer frequency, TF over GST control)"
same,binding signal,[8],"1.23 fold enrichment (6-mer frequency, TF over GST control)"
same,binding signal,[9],"1.11 fold enrichment (6-mer frequency, TF over GST control)"
same,binding signal,[10],"1.22 fold enrichment (6-mer frequency, TF over GST control)"
same,binding signal,[11],"1.22 fold enrichment (6-mer frequency, TF over GST control)"
same,binding signal,[12],"1.15 fold enrichment (6-mer frequency, TF over GST control)"
same,binding signal,[13],"1.24 fold enrichment (6-mer frequency, TF over GST control)"
same,binding signal,[14],"1.2 fold enrichment (6-mer frequency, TF over GST control)"
same,binding signal,[15],"1.14 fold enrichment (6-mer frequency, TF over GST control)"
same,binding signal,[16],"1.19 fold enrichment (6-mer frequency, TF over GST control)"
same,binding signal,[17],"1.31 fold enrichment (6-mer frequency, TF over GST control)"
same,binding signal,[18],"1.09 fold enrichment (6-mer frequency, TF over GST control)"
same,binding signal,[19],"1.45 fold enrichment (6-mer frequency, TF over GST control)"
